Measurements from PubChem BioAssay.

system: XIP peptide (Xip251-270) binding; assay: XIP fragment 251-270 binding compounds – biochemical, small-molecule microarray, fluorescence 635/667 nm, 0.1 µg/mL protein, primary screen (AID 1182); conditions: fluorescent protein binding, 635 nm, higher = more signal, called active from +8 up or from −8 down

Composite z-score, inactive:
CC(CCN1CCCCc2nc(C)c(C)cc21)=NO[C@H](C)c1cn([C@@H]2COC[C@H]2O)nn1 0.641
CC(C)[C@H](NC(=O)OC(C)(C)C)[C@@H](O)CC(=O)C(C)(C)C -0.232
COC(=O)CC=C[C@@H](C)[C@@H](C=NOC[C@@H](O)COCc1ccco1)NS(=O)(=O)c1ccc(C)cc1 0.133
CCN1C(=O)[C@H]2[C@H]3[C@H](O)[C@H](O)CC(=NOC[C@@H](O)COCc4ccco4)[C@H]3CC[C@H]2C1=O 0.386
CCN1C(=O)[C@H]2[C@H]3[C@H](O)[C@H](O)CC(=NOCC[C@@H]4C=C[C@H](OC(C)=O)[C@@H](COC(C)=O)O4)[C@@H]3CC[C@H]2C1=O 0.607
CCOC(=O)[C@H](Cc1ccccc1)NC(=O)CCC1CC(OC(=O)NCc2ccc3c(c2)OCO3)CC2(CCCC(COC(=O)NCCOc3ccccc3)O2)O1 (stereo partly specified) -0.125
C[C@H]1CC[C@H]2C(=O)N[C@H](Cc3ccccc3)C(=O)N2[C@@H]1c1ccccc1 0.469
CC(CCC(=O)OC[C@H]1O[C@H](C#Cc2ccccc2)C=C[C@@H]1Oc1ccc(C)cc1)=NOC(C)CN1CCCCc2nc(C)c(C)cc21 (stereo partly specified) -0.185
CC(CCC(=O)OC[C@H]1O[C@H](C#Cc2ccccc2)C=C[C@@H]1Oc1ccc(C)cc1)=NO[C@H](C)c1cn([C@@H]2COC[C@H]2O)nn1 0.0435
CCN1C(=O)[C@H]2[C@@H]3C(=CC[C@H]2C1=O)C(=O)[C@H]1O[C@H]1[C@H]3O -0.529
CCO[C@H](c1cc(OC)cc([N+](=O)[O-])c1OC)[C@H](C)[C@@H](OC)[C@H](C)C=CCC(=O)OC 0.72
CCOC(=O)CCN1C(=O)[C@H]2[C@H]3[C@H](O)[C@H](O)CC(=NNC(=O)OCC)[C@H]3CC[C@H]2C1=O 3.24
CC(C)=CCCC(C)=CCON=C1C[C@@H](O)[C@@H](O)[C@@H]2[C@@H]3C(=O)N(C4CCCCC4)C(=O)[C@@H]3CC[C@H]12 1.45
CCOC(=O)CCN1C(=O)[C@H]2[C@H]3[C@H](O)[C@H](O)CC(=NOCC=C(C)CCC=C(C)C)[C@@H]3CC[C@H]2C1=O 0.257
COc1cccc([C@H]2Oc3ccc(OC)cc3C(=NOCC[C@@H]3C=C[C@H](OC(C)=O)[C@@H](COC(C)=O)O3)[C@@H]2O)c1 0.451
CC(C)(C)N1C(=O)[C@H]2[C@H]3[C@H](O)[C@H](O)CC(=NOC[C@@H](O)COCc4ccco4)[C@H]3CC[C@H]2C1=O 0.0133
CCc1cc2c(nc1CC)CCN(CCC(C)=NO[C@@H]1O[C@H](COC(C)=O)[C@@H](OC(C)=O)[C@H](OC(C)=O)[C@H]1OC(C)=O)C2 2.93
CO[C@H]1COC(=O)CC=C[C@H](C)[C@H](OC)COC(=O)[C@@H](C)NC(=O)CC=C[C@@H]1C 0.533
O=C1[C@H]2[C@H]3[C@H](O)[C@H](O)CC(=NO[C@@H]4O[C@H](CO)[C@@H](O)[C@H](O)[C@H]4O)[C@H]3CC[C@H]2C(=O)N1C[C@@H]1CCCO1 -0.48
CC(=O)OC[C@H]1O[C@@H](ON=C(C)C)[C@H](OC(C)=O)[C@@H](OC(C)=O)[C@@H]1OC(C)=O -0.0542
O=C1[C@H]2[C@H]3[C@H](O)[C@H](O)CC(=NO[C@@H]4O[C@H](CO)[C@@H](O)[C@H](O)[C@H]4O)[C@@H]3CC[C@H]2C(=O)N1C1CCCCC1 -0.25
CC(C)CON=C1C[C@@H](O)[C@@H](O)[C@@H]2[C@@H]3C(=O)N(Cc4ccccc4)C(=O)[C@@H]3CC[C@H]12 -0.0404
CC(CCN1CCCc2nc(C)c(C)cc21)=NOC[C@@H](C)[C@H](OCc1ccccc1)C(C)C -0.563
C[C@@H]1CC[C@H]2C(=O)OC(CN3C(=O)c4ccccc4C3=O)CN2[C@H]1c1ccc(Br)cc1 (stereo partly specified) -0.212
O=C1[C@H]2[C@H]3[C@H](O)[C@H](O)CC(=NOC[C@@H](O)COCc4ccco4)[C@@H]3CC[C@H]2C(=O)N1Cc1ccccc1 0.41
CC(=O)OC[C@H]1O[C@H](CC=NOC(C)CN2CCCc3nc(C)c(C)cc32)C=C[C@@H]1OC(C)=O (stereo partly specified) 1.29
CC1(C)O[C@H]2OC([C@H](O)CON3C(=O)c4ccccc4C3=O)[C@H](O)[C@H]2O1 (stereo partly specified) -0.592
COC(=O)CC=C[C@@H](C)[C@@H](C=NOC(C)CN1CCCCc2nc(C)c(C)cc21)NS(=O)(=O)c1ccc(C)cc1 (stereo partly specified) -0.598
C=CC[C@@H]1C=C[C@H](Oc2ccc(C)cc2)[C@@H](COC(=O)NCc2cccc3ccccc23)O1 -0.405
CCOC(=O)[C@H](Cc1ccccc1)NC(=O)CCC1CC(OC(=O)NCc2ccc3c(c2)OCO3)CC2(CCCC(COC(=O)NCCOC)O2)O1 (stereo partly specified) 0.247
CC(C)=CCCC(C)=CCON=C1C[C@@H](O)[C@@H](O)[C@@H]2[C@@H]3C(=O)N([C@@H](C)c4ccccc4)C(=O)[C@@H]3CC[C@@H]12 0.0439
CC(C)(C)N1C(=O)[C@H]2[C@H]3[C@H](O)[C@H](O)CC(=NNC(=O)OCc4ccccc4)[C@@H]3CC[C@H]2C1=O 0.0863
CCOC(=O)CCN1C(=O)[C@H]2[C@H]3[C@H](O)[C@H](O)CC(=NNC(=O)OCc4ccccc4)[C@H]3CC[C@H]2C1=O 0.0983
CO[C@@H]1COC(=O)[C@H](CCSC)NC(=O)CC=C[C@@H](C)COC(=O)[C@@H]2CCCN2C(=O)CC=C[C@H]1C 0.665
CCOC(=O)NN=C1C[C@@H](O)[C@@H](O)[C@@H]2[C@@H]3C(=O)N(C[C@@H]4CCCO4)C(=O)[C@@H]3CC[C@H]12 0.0272
C#CCCCON=C1C[C@@H](O)[C@@H](O)[C@@H]2[C@@H]3C(=O)N(C4CCCCC4)C(=O)[C@@H]3CC[C@@H]12 0.481
